Laboratory results: PubChem BioAssay (NCI)
This is part of a sample that, as a whole, favours compounds with a hit. Of some 83,000 tested, about 20% had one in any assay.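 Treatment: one concentration, 48 hours, 96-well format. Scoring: percent growth, with anything below 10 considered active.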 Values without a mark were called inactive. The source made the active and inactive calls.

Legend:
Test in all cases: NCI-60 one-dose screen, 48 h (100 = growth as untreated, 0 = no growth, -100 = all killed)
NCI-H23 lung = conditions: 10 µM unless noted
NCI-H226 lung = conditions: 10 µM unless noted
NCI-H322M lung = conditions: 10 µM unless noted
NCI-H460 lung = conditions: 10 µM unless noted
HOP-92 NSCLC = conditions: 10 µM
NCI-H522 lung = conditions: 10 µM
A549/ATCC NSCLC = conditions: 10 µM unless noted
786-0 renal = conditions: 10 µM unless noted
COLO 205 colon = conditions: 10 µM unless noted

Row | SMILES | growth (NCI-H23 lung) | growth (NCI-H226 lung) | growth (NCI-H322M lung) | growth (NCI-H460 lung) | growth (HOP-92 NSCLC) | growth (NCI-H522 lung) | growth (A549/ATCC NSCLC) | growth (786-0 renal) | growth (COLO 205 colon)
1 | CC(C)(C)c1ccc([I+]c2ccc(C(C)(C)C)cc2)cc1 | -13.7% (active) | 23.8% | 55.8% | 4.98% (active) | -9.02% (active) | 7.79% (active) | 39.9% | 16.8% | -42.1% (active)
2 | COC1NC(Cl)=C(C#N)C(C#N)(C#N)C1(C)C (stereo not given) | 108% | 108% | 121% | 114% | 97.2% | 104% | 109% | 87.2% | 124%
3 | COc1cc(-c2nc3c(c(C)nc4c3nnn4-c3ccccc3)c(=O)o2)cc(OC)c1OC | 115% | 104% | 104% | 115% | 103% | 103% | 112% | 104% | 113%
4 | CC(C)OC(=O)Nn1cnc2ccccc21 | 98.4% | 106% | 122% | 114% | 95.6% | 103% | 117% | 96.7% | 130%
5 | COc1ccc(C(=O)CN2C(=O)NC(c3ccccc3)(c3ccccc3)C2=O)cc1 | 103% | 93.2% | 110% | 102% | 71.5% | 96.5% | 103% | 109% | 115%
6 | CCOC(=O)C1=NN(c2ccccc2)C2=NC(=O)/C(=C\c3cn(-c4ccccc4)nc3-c3cc4ccccc4o3)C(=O)N12 | 95.4% | 84.7% | 89.6% | 97% | 63.5% | 89.5% | 96.8% | 99.9% | 109%
7 | O=S(=O)(O)c1ccc2c(c1)Sc1cc(S(=O)(=O)O)ccc1O2 | 109% | 118% | 118% | 118% | 98.5% | 107% | 99.5% | 108% | 111%
8 | Cc1ccc2c(O)c(O)cc(NC(C)CCCN)c2n1 (stereo not given) | 20.7% | 111% | 26% | 107% | 84.4% | 22.3% | 84.6% | 95.8% | 32.7%
9 | Cc1nc(NC(=S)Nc2ccc(F)cc2)sc1C(=O)NNC(=S)Nc1ccc(F)cc1 | 38% | 60.7% | 86.8% | 70.2% | 19.7% | 33.9% | 66.2% | 18.9% | 85.9%
10 | CCC(C)C1NC(=O)C(CCCCN)NC(=O)C(CCCCN)NC(=O)C(CC(C)C)NC(=O)C(CCCCN)NC(=O)C(C(C)CC)NC(=O)C(C(C)C)NC(=O)C(C(C)CC)NC(=O)C(CCCCN)NC(=O)C(CCCCN)NC(=O)C(C)NC(=O)C(CCCCN)NC(=O)C(CC(C)C)NC1=O (stereo not given) | 16.6% | 46.8% | 82% | 14.8% | -9.52% (active) | 9.29% (active) | 20.2% | 20.8% | -59.4% (active)
11 | CC(=O)OC1/C=C\CC/C=C\C1 (stereo not given) | 121% | 102% | 102% | 102% | 92.8% | 102% | 100% | 102% | 121%
12 | CCOC(=O)NC1=NCC(C)(C)S1 | 102% | 97.2% | 101% | 101% | 111% | 87.3% | 100% | 104% | 117%
13 | NC(N)=Nc1ccc(/C=C2\C=Cc3ccccc32)cc1 | 69.9% | 74.6% | 70.5% | 63.5% | 9.95% (active) | 42.7% | 78.6% | 67.3% | -77.9% (active)
14 | COc1ccc2oc(=O)cc(CN3C(=O)S/C(=C\c4ccc(Cl)cc4)C3=O)c2c1 | 90.9% | 92.3% | 104% | 102% | 86.5% | 79.6% | 97.9% | 93.1% | 136%
15 | Cc1nn(-c2ccccc2)c(N)c1N=C1NC(=O)/C(=C/c2ccc(Cl)cc2)S1 | 78.2% | 83.5% | 81.8% | 92.6% | 79.9% | 87.1% | 80.6% | 94.7% | 88.4%
16 | O=C(N/N=C/c1cc(Cl)ccc1O)C(=O)N/N=C/c1cc(Cl)ccc1O | 80% | 74.9% | 61.6% | 34.8% | 51.9% | 62.7% | 52.6% | 65.2% | 75.2%
17 | COc1cc(CNC(=O)CCCC/C=C/C(C)C)ccc1OCc1nnc(Nc2ccccc2F)o1 | 63.8% | 64.5% | 86.1% | 80.3% | 56.4% | 60.3% | 105% | 12% | 104%
18 | CCc1ccc(C(=Nc2ccc(N(C)C(=O)CN3CCN(C)CC3)cc2)c2c(O)[nH]c3ccc(C(=O)OC)cc23)cc1 | -60.5% (active) | -26.2% (active) | -39.7% (active) | -74.5% (active) | -70.7% (active) | -64.1% (active) | -29.3% (active) | -93.3% (active) | -69.4% (active)
19 | COc1cc(NC(C)CCCN)c2nccc(C)c2c1OC (stereo not given) | 51.8% | 97.2% | 103% | 109% | 47.9% | 31.6% | 144% | 98.8% | 50.6%
20 | COc1ccc2nc3cc(Cl)ccc3c(NCCCNC(C)=O)c2c1 | 37% | 34.1% | 34.4% | 7.26% (active) | 50.4% | 52.5% | 23.9% | 48.9% | 23.7%
21 | CCCCCCCCCC[N+](C)(C)C | 28.8% | 45% | 75.6% | 13% | -24.5% (active) | 18.1% | 34.3% | 8.96% (active) | -49.9% (active)
22 | Cc1nc2c(nnn2-c2ccccc2)c2nc(-c3ccccc3)oc(=O)c12 | 109% | 99.8% | 103% | 116% | 107% | 105% | 116% | 101% | 115%
23 | COc1ccc(Cn2cc3c(c2-c2ccccc2)CCc2cnoc2-3)cc1OC | 26.3% | 57.3% | 44.8% | 7.98% (active) | 61.1% | 35.1% | 41.3% | 39.7% | 8.16% (active)
24 | N=C(N)N=Nc1ccc(NN=C(N)N)c2ccccc12 | 106% | 117% | 97% | 108% | 93.7% | 87.1% | 97.8% | 95.3% | 111%
25 | Cc1c(O)c(N=Nc2ccc(C(=O)O)c(O)c2)c2ccccc2c1O | 92.3% | 104% | 105% | 96.7% | 77.7% | 100% | 78.9% | 104% | 119%
26 | CC(=O)OCC1O[C@@H](OC(C)=O)[C@@H](NC(=O)NS(=O)(=O)c2ccccc2)C(OC(C)=O)[C@@H]1OC(C)=O (stereo not given in full) | 113% | 99.7% | 98.7% | 117% | 97.9% | 96% | 106% | 98.3% | 120%
27 | CC(=N\N=C(N)N)/C(=N/N=C(N)N)c1ccccc1 | 43.1% | 91.4% | 76.4% | 93.3% | 95.2% | 94.4% | 86.2% | 101% | 6.49% (active)
28 | O=S(=O)(Cc1cccc2c(CS(=O)(=O)c3ccc(Cl)cc3)cccc12)c1ccc(Cl)cc1 | 98% | 107% | 86.7% | 72.4% | 97.1% | 96.4% | 84.3% | 119% | 83%
29 | c1ccc2[nH]c(-c3ccc(OCCCCCOc4ccc(-c5nc6ccccc6[nH]5)cc4)cc3)nc2c1 | 40.9% | 103% | 72.7% | -19.8% (active) | -75% (active) | 30.9% | 12.7% | 14.7% | 121%
30 | CCOc1ccc2nc3ccc(Cl)cc3nc2c1 | 65.4% | 81.3% | 96.6% | 95.9% | 73.9% | 76.9% | 94.9% | 81.1% | 114%
